Common to all, as to assay: pooled miR-30 sensor sort-seq; sequence = guide strand
What all share (conditions): shRNA

Experiment [1] deals with UMOD.
The target of experiment [2] is UNC5A.
Experiment [3] concerns the target ULK1.
The target in experiment [4] is UNC5D.
Experiment [5] addresses UBXN2A.
Experiment [6] concerns the target UST.
The target in experiment [7] is VAMP8.
Experiment [8] deals with WFDC12.
The target of experiment [9] is WRB.
Experiment [10] deals with WNT4.
Experiment [11] addresses WRAP73.
Experiment [12] has as its target WNT16.
The target of experiment [13] is XAGE3.
Also: reference of the scale not given here.

Consider TAGAGCACTGACCATTGGCTGT, for which, in experiment [1], the sensor-assay potency score (higher = more potent) was -0.936. TATACTGCACTCCTCACACGTC came in with a sensor-assay potency score (higher = more potent) in [1] of -0.701.

On to TAGGCCTTCTGACTCTTGGTGG, for which the sensor-assay potency score (higher = more potent) in [2] was -0.43. On the same count and under the same terms, for TTGGTGAGCTGGAACTTGGGGC the value was -0.337. On to TTGCACTTTTCATTCATGGTGT, for which the sensor-assay potency score (higher = more potent) in experiment [1] is 0.244. Still for that read-out and setting: the value for TTGTAGACGTAGTAGCCGCCGG was -1.04.

Regarding TTGATGCTGAAGCTCTGCCCGT, in experiment [2], the sensor-assay potency score (higher = more potent) is -1.2. TTGTTCTTCTCGTAGAACAGGC had a sensor-assay potency score (higher = more potent) in experiment [3] of -0.479. On to ATGTGTATGTACAAACACCAGG, for which the sensor-assay potency score (higher = more potent) in experiment [3] is -1.55.

On to TTACTCTTCCACAGGGAGCTGG, for which the sensor-assay potency score (higher = more potent) in experiment [2] is -0.541.

In experiment [2], TCTCATAGATCTTCCCTCGGGG yielded a sensor-assay potency score (higher = more potent) of -0.279. ATCAAGAGAACATTCAACCAGG registered a sensor-assay potency score (higher = more potent) in [3] of -0.0767.

Turning to TTCTTCTTGTTAATGCACTTGA, the sensor-assay potency score (higher = more potent) in experiment [3] came out at 0.0356. In turn, TAGATCAACACGTGTCTCCTAG came in with a sensor-assay potency score (higher = more potent) in experiment [4] of 1.06. On to ATCAGTGATGTTGAAGTCCTGT, for which the sensor-assay potency score (higher = more potent) in [1] was determined as 0.164.

As for TTGTCCTACATCATAAGCCTTT, the sensor-assay potency score (higher = more potent) in experiment [4] was -0.645. As for TTGCACTTGAAGAAGATCTGCG, the sensor-assay potency score (higher = more potent) in [2] was found to be 0.732. On the same count and under the same terms, the value for TTGAGGATCATGGCTGTGGGGC was -1.23. In experiment [1], TTTCATTCCTCGTCAACACTGT came in with a sensor-assay potency score (higher = more potent) of 0.582. In [2], TTGAAGTTGATGCTGAAGCTCT yielded a sensor-assay potency score (higher = more potent) of -0.155. Consider TTGCGGGAGAACTCGAACTTGC, for which the sensor-assay potency score (higher = more potent) in experiment [3] was -0.945. The same measure, in the same setting: the value for TTCTTCTCGTAGAACAGGCGCA was -0.466; that for TTCAGGTACAGCACCAGCTGTT was -0.477. In experiment [1], TTGAAGTCCTGTTTGCACTGGC yielded a sensor-assay potency score (higher = more potent) of 0.829. On to TAGTTGAGTCTCTAGTGTGTGG, for which the sensor-assay potency score (higher = more potent) in experiment [1] was -0.521.

In turn, TTCCTCGTCAACACTGTCCCAC registered a sensor-assay potency score (higher = more potent) in [1] of 0.0538.

In the case of TTGCAAAGAAAAACACACGTGT, the sensor-assay potency score (higher = more potent) in experiment [3] turned out to be 0.333. In the case of TATATTTACATCTACCTGTTTC, the sensor-assay potency score (higher = more potent) in [5] is -0.892. As to ATCCTGTTCTTCATCGTCGATT, the sensor-assay potency score (higher = more potent) in [6] was -1.53. In [6], TACCCTGTTGTACACCACCTGG returned a sensor-assay potency score (higher = more potent) of -1.05.

For the sequence TTTTCGAGCCACCTTCTGCGAT, the sensor-assay potency score (higher = more potent) in experiment [7] is -1.17. In experiment [8], TGACACATCTTCATCCTTGTTT had a sensor-assay potency score (higher = more potent) of 0.329.

In experiment [9], TCACATTTCGTACAGATCGAGG returned a sensor-assay potency score (higher = more potent) of -1.13. On to TTGTCAGAGCATCCTGACCACT, for which, in [10], the sensor-assay potency score (higher = more potent) was -1.18. Sequence ATATCTGGCAAACTCGTCCATC returned a sensor-assay potency score (higher = more potent) in [9] of -0.952. Still for that read-out and setting: for TTGCATCCAAACACGAAGCTGA the value was 0.58. As to TACATATTTACAAAAATGCTTT, the sensor-assay potency score (higher = more potent) in [11] is -1.06.

For the sequence TACTATACAACTCTTGCTCAAC, in experiment [9], the sensor-assay potency score (higher = more potent) is -0.82.

Consider TTGGGAATGTTGTCGTTCCTTG, for which, in experiment [11], the sensor-assay potency score (higher = more potent) is -0.237. On the same count and under the same terms, the value for TTGCTCTGTCGGTAACAGGTTT was -1.05. Sequence TTACAGACTAAAATCCAACAGG yielded a sensor-assay potency score (higher = more potent) in experiment [9] of -0.429. In [11], TTCGGGTTTGCTCTGTCGGTAA displayed a sensor-assay potency score (higher = more potent) of -0.662.

In [12], TTCTTTACAAAACACTGTCTTT displayed a sensor-assay potency score (higher = more potent) of -0.946. In the case of TATTTACTCTCTGAGCTCGGGA, the sensor-assay potency score (higher = more potent) in experiment [11] was -0.387. Regarding TTGAACTGTGCGTTGCGTGGCA, the sensor-assay potency score (higher = more potent) in experiment [10] came out at 0.0724. Take TTATACACCACTATCTTGGGAT: in experiment [11], the sensor-assay potency score (higher = more potent) was 0.881.

In [10], TCGAGTGTGGAGCAGTTCCAGC came in with a sensor-assay potency score (higher = more potent) of -1.25. Turning to TTAAATACAAAACACAAGTTGA, the sensor-assay potency score (higher = more potent) in experiment [9] was -0.499. Consider TACACCAGGTCCTCATCTGTGT, for which the sensor-assay potency score (higher = more potent) in experiment [10] is -0.668. Same read-out and setting: the value for TTTCTCGCACGTCTCCTCCTCT was -0.548. In experiment [9], TAGTGTTGTTCTTTTAACCATA returned a sensor-assay potency score (higher = more potent) of -0.891. The sequence TTTCTTATCTTCTACACAGTAG returned a sensor-assay potency score (higher = more potent) in experiment [12] of -0.455. The sequence TAACAGGTTTCAGTGTCTGTAA returned a sensor-assay potency score (higher = more potent) in experiment [11] of -0.596. As to TAATACTATACAACTCTTGCTC, the sensor-assay potency score (higher = more potent) in experiment [9] was found to be 0.423. In turn, AAGGAGTCGAGTGTGGAGCAGT came in with a sensor-assay potency score (higher = more potent) in experiment [10] of -0.667. Turning to TTATCTTGGCTAATTGAGCTGT, the sensor-assay potency score (higher = more potent) in experiment [9] was -0.0399. For TGGCATTTTAAATTGTTCTGAT, in experiment [13], the sensor-assay potency score (higher = more potent) was -0.221. In [11], TAATCTTTGCAGTCGCGCCGTT showed a sensor-assay potency score (higher = more potent) of -0.556. In the case of TTGCGTGGCACCAGTGCCCTGG, the sensor-assay potency score (higher = more potent) in experiment [10] was -0.464.

In turn, TTGGACGTCTTGTTGCATGTGC came in with a sensor-assay potency score (higher = more potent) in experiment [10] of 0.653.
